Source: PubChem
Rv3671c protease = inhibits the M. tuberculosis serine protease Rv3671c; P9WHR9; inhibition, % at 5.96 µM; hit rate 0.048% among 320,000; in the data active means inhibition above about 38%;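 further: extracellular domain of Rv3671c used as enzyme; 0% = enzyme with DMSO and 100% = no enzyme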
Target sequence (P9WHR9 whole entry, looked up, the tested form may be a part): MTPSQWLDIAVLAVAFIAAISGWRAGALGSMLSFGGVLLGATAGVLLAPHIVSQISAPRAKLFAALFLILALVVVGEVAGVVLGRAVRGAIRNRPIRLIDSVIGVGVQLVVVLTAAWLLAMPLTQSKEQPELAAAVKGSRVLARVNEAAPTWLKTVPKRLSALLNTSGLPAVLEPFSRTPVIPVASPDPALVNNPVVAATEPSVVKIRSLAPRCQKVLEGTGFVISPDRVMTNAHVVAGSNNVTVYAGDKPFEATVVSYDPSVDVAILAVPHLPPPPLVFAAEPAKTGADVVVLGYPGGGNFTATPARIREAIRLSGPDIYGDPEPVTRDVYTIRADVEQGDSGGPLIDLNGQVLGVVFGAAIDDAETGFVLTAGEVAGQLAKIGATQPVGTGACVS
GDH-TPI counter-1 = counter-screen for M. tuberculosis FBA inhibitors: GDH-TPI coupled enzymes. inhibition, % at 4.8 µM. GDH-TPI coupled enzyme counterscreen, NADH absorbance. AID 588335. hit rate 1.2% among 360,000; in the data active means inhibition above about 30%;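 further: 0% = DMSO wells and 100% = wells lacking the enzyme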
FBA Mtb inh = inhibitors of M. tuberculosis fructose-bisphosphate aldolase. P9WQA3. purified M. tuberculosis FBA, fluorescence read-out. inhibition, % at 1 µM. hit rate 2.3% among 360,000. AID 588726;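 further: 0% = vehicle and 100% = reference inhibitor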
Mtb BioA inh = blocks M. tuberculosis BioA enzyme activity | inhibition, % at 9.99 µM | hit rate 0.096% among 360,000 | purified M. tuberculosis BioA enzyme, plate reader | AID 602481; in the data active means inhibition above about 40%
FadD28 FP inh = blocks FadD28 binding to the bisubstrate probe | fluorescence polarization | inhibition, % at 12.5 µM | hit rate 0.22% among 360,000 | AID 588549; in the data active means inhibition above about 8.5%, passing the limit was not always enough
Mtb FBA inh conf = Mtb FBA inhibition, confirmed; shares compounds with FBA Mtb inh; purified M. tuberculosis FBA, fluorescence read-out; inhibition, % at 1 µM; hit rate 78% among 5,600; AID 651616;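 further: 0% = vehicle wells and 100% = reference inhibitor wells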
GDH-TPI counter-2 = counter-screen for M. tuberculosis FBA inhibitors: GDH-TPI coupled enzyme inhibition | shares compounds with FBA Mtb inh | GDH-TPI coupled enzyme counterscreen, fluorescence | inhibition, % at 1 µM | hit rate 81% among 5,600; in the data active means inhibition above about 10%
The depositor's hits bear a star. Compounds with a hit are over-represented: about 3% of the library has one in this group of screens. Unless noted, no stated cut-off is given here; in the data, active means inhibition above about 27%; inactive means the rest.

CCC(=O)N1[C@H](C(=O)OC)[C@@H](CO)[C@@H]2Cn3c(ccc(/C=C/c4ccccc4)c3=O)[C@@H]21 was read as Mtb BioA inh -1.8.
For Nc1c(C(=O)NCC2CCCO2)c2nc3ccccc3nc2n1Cc1ccco1 (stereo unspecified) the results were Rv3671c protease 0.8, GDH-TPI counter-1 2.3, FBA Mtb inh 85.5*, Mtb BioA inh -2.5, FadD28 FP inh -3.0, Mtb FBA inh conf -2.6 and GDH-TPI counter-2 -7.1.
For Cc1ccc(CCNC(=O)c2coc3nc4ccccc4nc23)cc1 the results were Rv3671c protease -14.4, GDH-TPI counter-1 10.4, FBA Mtb inh 57.5*, Mtb BioA inh -3.8, FadD28 FP inh 0.8, Mtb FBA inh conf 99.1* and GDH-TPI counter-2 72.2*.
C[C@H](CO)N1C[C@H](C)[C@H](CN(C)Cc2ccncc2)Oc2ccc(NC(=O)NC3CCCCC3)cc2CC1=O was read as Mtb BioA inh -2.5.
`C[C@@H]1CCCCO[C@@H](CN(C)C(=O)Nc2ccc(C(F)(F)F)cc2)[C@H](C)CN([C@H](C)CO)C(=O)c2cc(NC(=O)Nc3ccccc3)ccc2O1` gave Mtb BioA inh -2.1.
Screening CC(=O)OC1=Cc2c(ccc3ccc(=O)oc23)OC1(C)C returned Rv3671c protease -5.7, GDH-TPI counter-1 13.6, FBA Mtb inh 21.9, Mtb BioA inh 0.7 and FadD28 FP inh -0.2.
Screening O=C(NCCN1CCCCC1)[C@@H]1[C@@H](CO)[C@@H]2Cn3c(cccc3=O)[C@@H]2N1C(=O)C1CC1 returned Mtb BioA inh -1.5.
CCN(CC)C(=O)[C@H]1C[C@H](CC(=O)NCCN2CCOCC2)C(=O)N2CCc3c([nH]c4cc(-c5ccco5)ccc34)[C@]12C was read as GDH-TPI counter-1 6.4, FBA Mtb inh 50.1*, Mtb BioA inh -0.2, FadD28 FP inh -2.4, Mtb FBA inh conf 64.9* and GDH-TPI counter-2 38.8*.
`COC(=O)c1oc2ccc(OC)cc2c1N` gave Rv3671c protease 8.6, GDH-TPI counter-1 7.8, FBA Mtb inh 28.6*, Mtb BioA inh 0.3, FadD28 FP inh 1.0, Mtb FBA inh conf active and GDH-TPI counter-2 165.8*.
CN(C)c1oc(-c2ccc(OCc3ccccc3)cc2)nc1C#N was read as Rv3671c protease -1.7, GDH-TPI counter-1 25.6, FBA Mtb inh 109.5*, Mtb BioA inh 0.3, FadD28 FP inh -1.8, Mtb FBA inh conf -5.7 and GDH-TPI counter-2 -5.2.
`C=CCNC(=O)c1c(N)n(CCN2CCOCC2)c2nc3ccccc3nc12` gave Rv3671c protease -0.5, GDH-TPI counter-1 19.2, FBA Mtb inh 50.9*, FadD28 FP inh 0.6, Mtb FBA inh conf 37.6* and GDH-TPI counter-2 27.1*.
Screening CCOC(=O)N1CCN(C(=O)c2cnn3c(C)c(Cc4ccc(C)cc4)c(C)nc23)CC1 returned Rv3671c protease -1.6, GDH-TPI counter-1 4.9, FBA Mtb inh 34.2*, FadD28 FP inh 0.4, Mtb FBA inh conf 114.9* and GDH-TPI counter-2 91.6*.
Cc1cccc(-c2nnc(-c3ccc(N)cc3)o2)c1 was read as Rv3671c protease -4.0, GDH-TPI counter-1 28.3, FBA Mtb inh 16.5, Mtb BioA inh -1.8 and FadD28 FP inh 0.6.
Screening CCc1cc(=O)oc2cc(OCc3nn[nH]n3)ccc12 returned Rv3671c protease -0.7, GDH-TPI counter-1 7.6, FBA Mtb inh 30.5*, Mtb BioA inh -0.2, FadD28 FP inh -1.0, Mtb FBA inh conf active and GDH-TPI counter-2 active.
O=C(NCCCN1CCOCC1)c1cc2c(=O)[nH]c3ccccc3c2s1 was read as Rv3671c protease 0.2, GDH-TPI counter-1 20.9, FBA Mtb inh 88.4*, Mtb BioA inh -1.2, FadD28 FP inh -6.2, Mtb FBA inh conf 35.9* and GDH-TPI counter-2 24.0*.
COCC#Cc1ccc2c(c1)O[C@@H](CN(C)S(=O)(=O)c1cccc(OC)c1)[C@H](C)CN([C@H](C)CO)S2(=O)=O was read as Mtb BioA inh 7.2.
For COc1cccc(/C=N/NC(=O)c2cc3c(OC)cccc3[nH]2)c1OC the results were Rv3671c protease -7.3, GDH-TPI counter-1 25.4, FBA Mtb inh 2.4, Mtb BioA inh -0.7 and FadD28 FP inh -2.4.
Screening COc1ccc(OC)c(/C=N/NC(=O)CC(=O)NCc2ccccc2)c1 returned Rv3671c protease 0.9, GDH-TPI counter-1 -3.5, FBA Mtb inh 29.3*, FadD28 FP inh 0.3, Mtb FBA inh conf 111.2* and GDH-TPI counter-2 103.2*.
For Cn1nc(-c2ccc(Cl)cc2)c2cc(C(=O)NCC3CCCO3)sc21 (stereo unspecified) the results were Rv3671c protease -15.8, GDH-TPI counter-1 7.2, FBA Mtb inh 62.5*, Mtb BioA inh 4.0, FadD28 FP inh -2.0, Mtb FBA inh conf 81.4* and GDH-TPI counter-2 57.4*.
`COc1ccc(NC(=O)C2(C)Cc3c(-c4ccc(N(C)C)cc4)ccnc3O2)cn1` (stereo unspecified) gave GDH-TPI counter-1 27.4, FBA Mtb inh 40.3*, Mtb BioA inh 5.6, FadD28 FP inh -2.4, Mtb FBA inh conf 128.7* and GDH-TPI counter-2 102.6*.
Screening COc1ccc2cc3cc(C(=O)NCCc4ccc(OC)c(OC)c4)oc3nc2c1 returned Rv3671c protease -9.8, GDH-TPI counter-1 45.4*, FBA Mtb inh 30.5*, Mtb BioA inh 0.0, FadD28 FP inh -47.0, Mtb FBA inh conf 54.2* and GDH-TPI counter-2 45.9*.
Cc1noc(C)c1NC(=O)N(C)C[C@H]1OCCCC[C@@H](C)Oc2ccc(NC(=O)Nc3ccccc3)cc2C(=O)N([C@H](C)CO)C[C@@H]1C was read as Mtb BioA inh -5.8.
`CCOC(=O)c1cc(C#N)c(SCC(N)=O)[nH]c1=O` gave Rv3671c protease 18.8, GDH-TPI counter-1 10.1, FBA Mtb inh 22.4 and FadD28 FP inh -2.0.
Screening Cc1cc(=O)oc2cc(OCC(=O)N3CCN(Cc4ccc5c(c4)OCO5)CC3)ccc12 returned Rv3671c protease -1.6, GDH-TPI counter-1 7.9, FBA Mtb inh 19.2, Mtb BioA inh 6.8 and FadD28 FP inh -2.5.
Screening CN(C)CCNC(=O)c1coc(=O)c(Br)c1 returned Rv3671c protease 0.6, GDH-TPI counter-1 10.0, FBA Mtb inh 66.3*, Mtb BioA inh -1.3, FadD28 FP inh -3.2, Mtb FBA inh conf active and GDH-TPI counter-2 active.
`CCN(CC)CCCNC(=O)CCc1c(C)n(CC)c2cc(-c3ccccc3OC)nn2c1=O` gave Rv3671c protease -4.5, GDH-TPI counter-1 -6.6, FBA Mtb inh 65.0*, Mtb BioA inh 4.2, FadD28 FP inh -3.4, Mtb FBA inh conf 195.4* and GDH-TPI counter-2 118.2*.
`CN1CCN(CCCNC(=O)c2cc3c(-c4ccc(Cl)cc4)nn(C)c3s2)CC1` gave Rv3671c protease -17.0, GDH-TPI counter-1 13.0, FBA Mtb inh 27.6*, Mtb BioA inh 0.9, FadD28 FP inh -2.3, Mtb FBA inh conf 62.4* and GDH-TPI counter-2 56.6*.
For CCn1c(-c2ccc(N)cc2)nc2ccccc21 the results were Rv3671c protease 5.3, GDH-TPI counter-1 3.4, FBA Mtb inh 82.5*, Mtb BioA inh -4.0, FadD28 FP inh 0.4, Mtb FBA inh conf 101.5* and GDH-TPI counter-2 77.7*.
